Most compounds without a hit are left out; they make up all but 19% or so of the library.
KB-3-1 tox: qHTS assay for MDR1-selective chemotherapeutics: Primary screen using the parental adenocarcinoma cell KB-3-1. KB-3-1 viability, CellTiter-Glo ATP luminescence, 72 h. Potency, µM (highest dose often 46.1 µM), usual class: cytotoxic. 400,000 compounds, 1.4% hits; also: nearly all actives have a fitted effect of over 60% in size
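Luminescent ATP read-out (CellTiter-Glo) measures survival of drug-naive KB-3-1 cells after 72 h compound exposure at 37 °C. Titration series was screened from lowest to highest concentration, with DMSO vehicle plates as background controls.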
TDP1 cell CPT: qHTS for Inhibitors of human tyrosyl-DNA phosphodiesterase 1 (TDP1): qHTS in cells in presence of CPT | chicken DT40 Tdp1-/-;hTDP1 cells + 20 nM CPT, ATP luminescence, 48 h | Potency, µM (series often up to 46.2 µM), without a hit: at the top dose activity change, negative = growth inhibition, actives largely listed as inhibitors | 420,000 compounds, 12% hits | AID 686979, 2013; also: nearly all actives have a fitted effect of over 55% in size
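Chicken DT40 Tdp1-/- cells stably complemented with human TDP1 were seeded at 400 cells/well in medium containing 20 nM camptothecin, exposed to pin-transferred compounds, and grown at 37 °C for at least 48 hr. Viability was read as ATP luminescence.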
HT1080 IDH1KD tx: qHTS for induction of synthetic lethality in tumor cells producing 2HG: qHTS for the HT-1080-IDH1KD cell line | Potency, µM (doses to about 46.1 µM), for the others: at the top dose activity, negative = toxicity, most hits filed as cytotoxic | HT-1080 IDH1 knockdown viability, ATP luminescence, 48 h | 360,000 compounds, 2% hits;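 also: 0% = DMSO wells and -100% = cell-free medium wells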
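Assay cells: HT-1080 with IDH1 knockdown, 750 per well, RPMI/5% FBS. Exposure: 48 h at 37 °C following 2 h pre-incubation. Read: CellTiter-Glo luminescence; fitted concentration-response, curve class assigned.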
KB-V1 MDR tox: qHTS assay for MDR1-selective chemotherapeutics: Primary screen using the drug-selected MDR subline cells KB-V1. AID 1347076, 2019. KB-V1 MDR cells viability, CellTiter-Glo, 72 h. Potency, µM (titrated, usually from 46.1 µM), usual class: cytotoxic. 400,000 compounds, 3.4% hits; also: nearly all actives have a fitted effect of over 60% in size
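Compound-treated KB-V1 multidrug-resistant cells, 72 h, 37 degrees C; viability by CellTiter-Glo. Fitted qHTS curves give the values.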
HT1080NT lethal: qHTS for induction of synthetic lethality in tumor cells producing 2HG: qHTS for the HT-1080-NT fibrosarcoma cell line; 360,000 compounds, 1.6% hits; HT-1080-NT fibrosarcoma viability, CellTiter-Glo ATP luminescence, 48 h; Potency, µM (titrated, usually from 46.1 µM), inactives show at the highest dose activity, negative = less viability, actives largely listed as cytotoxic;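 also: NT is the 2HG producing partner of a matched IDH1 knockdown line; 0% = DMSO-treated cells and -100% = media-only wells without cells; nearly all actives have a fitted effect of over 55% in size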
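Viability by CellTiter-Glo luminescence after 48 h compound exposure at 37C of HT-1080-NT cells (750/well, RPMI, 5% FBS). % activity scaled between DMSO wells and medium-only wells, then curve-fitted and categorized by curve class.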
TDP1 cell noCPT: qHTS for Inhibitors of human tyrosyl-DNA phosphodiesterase 1 (TDP1): qHTS in cells in absence of CPT | DT40 Tdp1-/- hTDP1 cells, no CPT, ATP luminescence, 48 h | Potency, µM (series often up to 46.2 µM), without a hit: at the highest dose activity change, negative = growth inhibition, actives largely listed as inhibitors | 420,000 compounds, 15% hits | AID 686978, 2013; also: nearly all actives have a fitted effect of over 55% in size
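No-CPT arm: Tdp1-/-;hTDP1 DT40 cells (400/well) plus compounds, incubated ≥48 hr at 37 °C. Readout CellTiter-Glo luminescence.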
* = called active by the depositor; i = inactive; ? = inconclusive; . = not tested or not shown. Calls follow the shape of the dose curve; as a rule, active = well fitted curve in the direction sought with a large enough effect; inconclusive = small, poorly fitted or top-dose-only effect, or another doubt; inactive = no such curve, though single readings can be large; an effect the other way counts as inactive or inconclusive. Unless noted, % is scaled to controls: 0 for no effect and ±100 for the full control effect; potency is read from the fitted curve at half-maximal effect.

SMILES	KB-3-1 tox	TDP1 cell CPT	HT1080 IDH1KD tx	KB-V1 MDR tox	HT1080NT lethal	TDP1 cell noCPT
Nc1nonc1C(=O)NCCNCc1ccccc1F	i	.	.	i	.	.
CCC(C)C(NC(=O)C1CCC(C)CC1)C(=O)NCc1cccnc1 (centres undefined)	i	-20%	17%	i	6%	-24%
Cc1ccc(CNC(=O)c2cccn2-c2nnc(N3CCCCC3)s2)cc1	i	21µM*	.	i	.	23µM*
O=C(c1ccc(Cl)c(S(=O)(=O)NCc2ccccc2)c1)N1CCN(c2ccccn2)CC1	i	?	?	4.1µM*	?	?
CCn1c(C)c(C)c2cc(C(=O)Nc3cccc(Cl)c3)ccc21	?	?	-22%	?	-6%	18µM*
O=C(c1cc([N+](=O)[O-])ccc1Cl)N1c2ccccc2Sc2ccccc21	i	?	-24%	i	-15%	15µM*
CCOC(=O)c1ccc(NC(=O)CC2C(=O)N(c3ccc(C)cc3)C(=O)N2C2CCCCC2)cc1 (centres undefined)	i	-25%	.	i	.	-16%
CCCn1c(/N=C/c2c[nH]c3ccccc23)nc2ccccc21	i	-17%	?	i	-8%	-8%
CCCCOc1ccc(CN2CCSCC2)cc1	i	?	6%	i	4%	-27%
CCOc1ccc(C(=O)c2cn(Cc3ccccc3OC)c3cc4c(cc3c2=O)OCCO4)cc1	i	?	.	i	.	15µM*
Cc1cccc(NC(=O)c2oc3ccccc3c2NC(=O)c2cc(=O)c3cc(Cl)ccc3o2)c1	i	?	.	?	.	?
CN1C(=O)c2ccccc2Sc2ccc(NC(=O)N3CCOCC3)cc21	i	1%	-9%	i	-3%	?
Nc1nc(Br)c2c(F)cccc2c1-c1ccc(F)cc1	i	-7%	?	i	-3%	?
CC(C)(C)OC(=O)C[C@@H]1C/C=C\C[C@H](CC(=O)N(CCO)Cc2ccccc2)C(=O)NC[C@@H](c2ccccc2)OC1=O	i	?	1%	i	-1%	23µM*
Cc1nc(Oc2ccc(S(=O)(=O)N3CCOCC3)cc2Cl)c2c3c(sc2n1)CCCC3	?	?	2%	i	10%	?
CC(=O)Nc1ccc(-c2ccnc3c2CC(C)(C(=O)Nc2ccc(C(C)C)cc2)O3)cc1 (centres undefined)	i	23µM*	?	i	?	21µM*
O=C(O)c1ccccc1C(=O)c1ccc(Sc2ccc(Cl)cc2)c([N+](=O)[O-])c1	i	-12%	-5%	i	-11%	-22%
CCOc1ccc(-c2cc(-c3nc(-c4ccc(OC)c(OC)c4)no3)[nH]n2)cc1	i	16µM*	.	i	.	6.5µM*
CCN(CC)c1ccc2cc(-c3nc(-c4cc(OC)c(OC)c(OC)c4)no3)c(=O)oc2c1	.	21µM*	.	.	.	10µM*
O=C(NCC(c1ccco1)N1CCc2ccccc21)c1ccccc1Br (centres undefined)	i	21µM*	6%	?	-5%	?
CCOC(=O)N1CCN(C(=O)CSc2nnc(-c3ccc(C)c(C)c3)o2)CC1	i	?	7%	i	2%	15µM*
Cc1cc2nc(Sc3c([N+](=O)[O-])nc(C)n3Cc3ccccc3)[nH]c2cc1C	?	7.3µM*	?	i	?	12µM*
Cc1ccc(S(=O)(=O)N(C)c2ccc(C(=O)N3CCN(Cc4ccc5c(c4)OCO5)CC3)cc2)cc1	12µM*	?	?	1.6µM*	?	21µM*
COc1ccc(-c2nc(SCC(=O)c3ccc(OC)c(Br)c3)n[nH]2)cc1	?	?	.	?	.	23µM*
CCOC(=O)c1cnc2c(Cl)c(Cl)ccc2c1N1CCN(C)CC1	i	-22%	16µM*	?	15µM*	-18%
SMILES	KB-3-1 tox	TDP1 cell CPT	HT1080 IDH1KD tx	KB-V1 MDR tox	HT1080NT lethal	TDP1 cell noCPT
Cc1ccc(Cn2c(=N)n(CC(=O)c3ccc([N+](=O)[O-])cc3)c3ccccc32)cc1	18µM*	4.6µM*	-13%	15µM*	-3%	2.9µM*
CCn1c(SCC(=O)Nc2ccccc2C)nc2nc3c(cc2c1=O)COC(C)(C)C3	i	?	2%	i	6%	10µM*
CCn1ncc(/C=N\NC(=O)c2ccc3c(c2)c(C)c(C)n3Cc2ccccc2)c1C	?	-29%	?	?	?	?
CC(C)CNc1ncnc2c1ncn2[C@H]1CN(Cc2ccc(Cl)cc2)C[C@@H](CO)O1	i	?	-8%	i	-19%	?
COc1cc2c(cc1OC)CN(S(=O)(=O)/C=C/c1ccccc1)CC2	i	11%	8%	i	-5%	-23%
Cc1cc(C)nc(/N=C2\NC(=O)CC(C(=O)O)N2c2ccc(C)c(C)c2)n1 (centres undefined)	i	?	9%	i	15%	?
CCOc1ccc(OCC)c(NC(=O)CN2CCN(c3cccc(C)c3)CC2)c1	?	23µM*	-5%	i	-4%	16µM*
O=C(CC[C@H]1O[C@@H](n2cnc3c(NC(=O)c4ccccc4)ncnc32)[C@H](O)[C@@H]1O)NCc1nc2ccccc2[nH]1	i	-3%	2%	i	?	4%
COc1cc(C2C(=O)N(C3CCCCC3)CC(=O)N2CCc2ccccc2)ccc1OC(C)C (centres undefined)	.	-25%	.	.	.	-28%
COc1ccc(C(=O)c2cn(Cc3ccccc3OC)c3cc4c(cc3c2=O)OCO4)cc1	i	?	.	i	.	?
C=Cc1ccc(CN2C(=O)N(c3cccc(Cl)c3)S(=O)(=O)c3ccccc32)cc1	i	12µM*	.	i	.	?
Cc1nc(NCc2cccnc2)c2c3c(sc2n1)CC(C)CC3 (centres undefined)	i	?	-2%	i	-3%	?
O=C(c1ccc([N+](=O)[O-])cc1)N1CCN(C(=O)c2ccco2)CC1	i	-4%	0%	i	11%	-18%

Compound activity deposited in PubChem BioAssay by National Center for Advancing Translational Sciences (NCATS).
